Sfp PPTase inh: qHTS Assay for Inhibitors of Bacillus subtilis Sfp phosphopantetheinyl transferase (PPTase). Potency, µM, without a hit: largest response in the series, negative = inhibition, usual class: inhibitors. Biochemical Sfp PPTase activity, qHTS. actives 3.5% (n = 310,000). AID 1490, 2009;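 note: the enzyme is Sfp with the accession as filed and its product quenches rhodamine fluorescence; potency is the fitted concentration of half-maximal effect; 0% = enzyme reaction without inhibitor and -100% = no enzyme wells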
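Fluorescence-quenching assay: 15 nM Sfp-PPTase preincubated 15 min at room temperature with compound, then 5 uM rhodamine-CoA and 12.5 uM BHQ-2-labelled YbbR peptide added. Fluorescence (ex 525/em 598 nm) read at start and after 30 min; difference gives rate.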
Coupling enz: qHTS Assay for Inhibitors of Fructose-1,6-bisphosphate Aldolase from Giardia Lamblia: Coupling assay counterscreen; actives 0.67% (n = 290,000); activity change, negative = inhibition, % at 58.2 µM, hits read low; coupling enzyme system counterscreen, AmpLite Red fluorescence; AID 2472, 2010; in the data active = activity change below about -30%
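Counterscreen of the coupled detection system alone, without aldolase: glyceraldehyde-3-phosphate coupling enzymes plus AmpLite Red readout. Compounds at 57.5 uM final, 10 min RT preincubation, 20 min RT reaction, fluorescence 525/598 nm.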
Tau fibril ThT: qHTS for Inhibitors of Tau Fibril Formation, Thioflavin T Binding | Microtubule-associated protein tau (Homo sapiens), P10636 | recombinant tau K18 P301L, heparin-induced fibrillization, ThT fluorescence | Potency, µM (highest dose often 57.4 µM), without a hit: at the highest dose activity, negative = inhibition, actives largely listed as inhibitors | actives 2.1% (n = 270,000) | AID 1460, 2008; note: potency is the fitted concentration of half-maximal effect; nearly all actives have a fitted effect of over 55% in size
Target sequence (P10636 561-689 P618L limits assumed): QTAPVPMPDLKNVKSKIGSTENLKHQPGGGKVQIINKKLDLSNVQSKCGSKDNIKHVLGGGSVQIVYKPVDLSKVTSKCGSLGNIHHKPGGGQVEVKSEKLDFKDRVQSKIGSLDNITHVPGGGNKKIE
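ThT emission at 510 nm, taken 1 hr after adding 30 uM dye, quantifies aggregates formed when 20 uM heparin acts on human tau K18 P301L for 6 hr at 37 C.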
G9a block: qHTS Assay for Inhibitors of Histone Lysine Methyltransferase G9a. G9a H3K9 monomethylation, AlphaScreen, 2 h. Potency, µM (series often up to 102 µM), for inactives: at the highest dose activity, negative = inhibition, most hits filed as inhibitors. actives 8.8% (n = 350,000); note: potency is the fitted concentration of half-maximal effect; nearly all actives have a fitted effect of over 75% in size
Target sequence (Q96KQ7 913-1193 limits assumed): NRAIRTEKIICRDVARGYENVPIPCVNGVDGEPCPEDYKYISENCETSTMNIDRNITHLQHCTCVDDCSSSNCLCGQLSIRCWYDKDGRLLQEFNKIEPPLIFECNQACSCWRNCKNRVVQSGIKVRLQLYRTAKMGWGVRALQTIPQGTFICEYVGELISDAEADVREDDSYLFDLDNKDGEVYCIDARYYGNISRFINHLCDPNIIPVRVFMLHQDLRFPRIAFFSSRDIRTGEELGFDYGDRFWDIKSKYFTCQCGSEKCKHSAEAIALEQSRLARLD
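Enzyme 20 nM + cpd, 15 min RT; add b-H3K9 pep 500 nM / SAM 20 uM; 2 h RT; anti-H3K9me1 Ab 0.5 ug/mL + SA donor / anti-rabbit acceptor beads 20 ug/mL each, 10 min; AlphaScreen read.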
Tau FP inhib: qHTS for Inhibitors of Tau Fibril Formation, Fluorescence Polarization; Microtubule-associated protein tau (Homo sapiens), P10636; K18 P301L tau heparin fibrillization, Alexa594 FP, 6 h; Potency, µM (highest dose often 57.7 µM), without a hit: top-dose activity, negative = inhibition, actives largely listed as inhibitors; actives 0.39% (n = 280,000); note: potency is the fitted concentration of half-maximal effect; nearly all actives have a fitted effect of over 55% in size
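Read-out: fluorescence polarization of Alexa 594-labeled tau (0.24 uM), 555 nm excitation, 632 nm emission. Mixtures held 15 uM unlabeled K18 P301L, compound and 20 uM heparin, pH 7 acetate buffer, incubated 6 hr at 37 C.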
Tau fluor counter: Counterscreen qHTS for Inhibitors of Tau Fibril Formation, Fluorescence Polarization. tau K18 P301L Alexa594 fluorescence, heparin fibrillization. Potency, µM (titrated, usually from 57.7 µM), inactives show at the highest dose activity change, negative = decrease. actives 0.93% (n = 280,000). AID 1463, 2008; note: potency is the fitted concentration of half-maximal effect; nearly all actives have a fitted effect of over 55% in size
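Human tau K18 P301L (15 uM unlabeled, 0.24 uM Alexa 594-labeled) in 100 mM sodium acetate pH 7 with 20 uM heparin, 6 hr at 37 C. ThT 30 uM added, 1 hr ambient; Alexa 594 FP and total fluorescence read at 555/632 nm.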
* = called active by the depositor; ? = inconclusive; / = no result given; ! = repeats disagree; [ ] = another dose, or the depositor's remark. Sampled rows, rich in hits. Any-hit rate of the full collection: about 11%. Unless noted, calls come from the whole dose curve; as a rule, active = well fitted curve in the direction sought with a large enough effect; inconclusive = small, poorly fitted or top-dose-only effect, or another doubt; inactive = no such curve, though single readings can be large; an effect the other way counts as inactive or inconclusive. Unless noted, % is set by controls: 0 for no effect and ±100 for the full control effect.

SMILES | Sfp PPTase inh | Coupling enz | Tau fibril ThT | G9a block | Tau FP inhib | Tau fluor counter
CCOc1cc(C(=O)N(CC)CC(=O)Nc2c(F)cccc2F)ccc1OCC(=O)N1CCCCC1 | / | / | / | 5% | / | /
CN(C)c1ccc(C(CNS(=O)(=O)c2ccc(Cl)cc2)N2CCOCC2)cc1 (centres undefined) | / | / | ? | ? | -1% | ?
CCCCC(=O)Nc1nc(C)c(-c2csc(Nc3cc(OC)ccc3OC)n2)s1 | -1% | 2 | ? | ? | ? | 16µM*[quencher]
COc1cccc(C2C3=C(N=c4s/c(=C\c5cccc(O)c5)c(=O)n42)c2ccccc2CC3)c1OC (centres undefined) | 5% | 2 | ? | ? | 22µM* | ?
O=C(N/N=C/c1ccc(Sc2ccccn2)o1)c1cc2ccccc2cc1O | -1% | 5 | 14µM* | -11%[59 µM] | -1% | ?
Clc1cnc(Nc2cccnc2)c(Cl)c1 | -2% | 0 | / | -12% | / | /
COc1ccc2c(c1)-c1c(ssc1=S)C(C)(C)N2 | ? | -1 | 14µM* | 7.9µM* | -10% | 16µM*[quencher]
CCN(CC)C(=O)C1CCN(Cc2ccc(OCc3ccccc3)c(OC)c2)CC1 | -6% | 0 | / | 50µM* | / | /
O=C(/C=C/c1cccc([N+](=O)[O-])c1)N1CCN(c2ccccc2F)CC1 | -20% | 0 | -4% | -10%[59 µM] | 12% | -6%
CCOC(=O)C(=NCCCN1CCOCC1)NNc1cccc(C(F)(F)F)c1 | -13% | -1 | -11% | 50µM* | 2% | -26%
CN(C)CCNC(=O)c1cccc(S(=O)(=O)Nc2ccc(F)cc2)c1 | 0% | 1 | 2% | ? | -2% | 1%
COc1cc([C@@H]2c3cc4c(cc3[C@@H](O[C@@H]3O[C@H]5CO[C@@H](C)O[C@@H]5[C@@H](O)[C@H]3O)[C@@H]3COC(=O)[C@@H]23)OCO4)cc(OC)c1O | 89µM* | -49* | 4% | / | 2% | 6%
COC(=O)C/C=C/[C@@H](C)[C@@H](Cc1ccccc1Br)OC | -4% | 1 | -4% | / | -3% | -2%
O=S(=O)(c1ccc2ccccc2c1)N1CCN(C2Cc3ccccc3C2)CC1 | -27% | 1 | -10% | 10µM* | -12% | -13%
CCN1C(=O)CSC1=Nc1cccc(C(=O)O)c1 | 15% | 2 | / | -8%[0.501 µM] | / | /
C=CCN1C(=O)/C(=C/c2ccsc2)SC1=S | -3% | 3 | -13% | -45% | -6% | -12%
Cn1c(CC(=O)Nc2ccc(Cl)c(Cl)c2)nnc1SCC(=O)N1CCN(c2ccccc2)CC1 | 24% | 9 | -21% | 6% | 1% | ?
Cc1ccccc1/C=N/n1c(-c2ccccn2)n[nH]c1=S | 35µM* | -6 | -11% | 0.89µM* | -11% | -18%
COc1ccc(OCc2nn3c(Cn4cnc5ccccc54)nnc3s2)cc1 | 25µM* | 1 | -13% | 5.6µM* | -1% | -5%
COc1cccc(C2C(C(C)=O)=C(O)C(=O)N2CCNCCO)c1 (centres undefined) | 16% | 1 | 3% | 24%[12.7 µM] | 6% | 7%
Cc1ccc(CN2CCN(/N=C\c3cccc([N+](=O)[O-])c3)CC2)cc1 | -6% | 1 | -18% | 28µM* | -1% | -28%
CCCCOc1ccc(CNC(=O)c2cnc3sc(N4CCOCC4)nn3c2=O)cc1 | / | / | 4% | 5%[59 µM] | 5% | 2%
O=C(NCC(c1ccc2c(c1)OCO2)N1CCN(c2ccccc2)CC1)C(=O)Nc1ccc(F)cc1 (centres undefined) | / | / | -7% | 1%[59 µM] | 7% | -26%
Cc1cc(C)cc(-n2c(SCC(N)=O)nc3c([nH]c4ccccc43)c2=O)c1 | / | / | -15% | 3%[59 µM] | -2% | -11%
CNc1ccc(Br)cc(C(=O)/C=C/c2ccc3c(c2)OCO3)c1=O | 18µM* | -28 | 13µM* | 10µM* | ? | ?
Cc1[nH]c2ccc(-c3n[nH]c(=S)n3C)cc2c1C | -13% | 0 | -13% | 4µM* | ? | -4%

High-throughput results deposited in PubChem BioAssay by National Center for Advancing Translational Sciences (NCATS).
